According to PubChem BioAssay (Tox21):
Inconclusive results are not listed. Activity calls are given as the source filed them. The call rests on the fitted dose curve; in most records, active means well fitted cell-killing curve with a large enough effect in the repeat runs; inconclusive means weak or mixed curves, or effect the other way; inactive means no such curve, though single readings can be large or run the other way.

test: qHTS assay to identify small molecule agonists of the vitamin D receptor (VDR) signaling pathway - cell viability counter screen (AID 743224); conditions: VDR-bla HEK293T viability, CellTiter-Glo luminescence, 16 h; series mostly up to 62.6 µM; activity change, negative = cytotoxicity: at the top concentration; further: nearly all actives have a fitted effect of over 50% in size
Outline: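 Cytotoxicity counter screen: VDR-bla cells, 16 h compound exposure at 37C, 5% CO2; CellTiter-Glo luminescence, 30 min RT, same wells as bla read.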
On the % scale 0 is the no-effect control and ±100 the full control effect; potency means the concentration at half of the fitted maximal effect.

Structure (SMILES)	activity change, negative = cytotoxicity	Potency
CCCCCCCCOC(=O)c1ccc(C(=O)OCCCCCCCC)c(C(=O)OCCCCCCCC)c1	-3.09% [at 81.1 µM] (inactive)	–
N#Cc1ccc(Cl)cc1	-2.27% (inactive)	–
CCOc1nc(F)cc2nc(S(=O)(=O)Nc3c(Cl)cccc3Cl)nn12	15.4% (inactive)	–
C[C@]12CC[C@H]3[C@@H](CCC4=CC(=O)CC[C@@H]43)[C@@H]1CC[C@@H]2OC(=O)CCC1CCCCC1	-7.93% (inactive)	–
CN1[C@@H]2CC[C@H]1CC(OC(=O)c1cc(Cl)cc(Cl)c1)C2 (some centres not stated)	0.436% (inactive)	–
COc1cc(Cl)c(OC)cc1Cl	-8.7% (inactive)	–
CCOP(=S)(OCC)SCSCC	-0.808% (inactive)	–
Cc1c(F)c(F)c(COC(=O)C2C(/C=C(\Cl)C(F)(F)F)C2(C)C)c(F)c1F (configuration not stated)	1.85% (inactive)	–
CC[C@H]1C[C@H]2[C@@H]3CCC4=CC(=O)CC[C@@H]4[C@H]3CC[C@]2(C)[C@H]1O	6.53% (inactive)	–
COC(=O)c1cncn1C(C)c1ccccc1 (configuration not stated)	8.34% (inactive)	–
COc1ccc(-c2ccccc2)cc1NNC(=O)OC(C)C	–	57.2 µM (active)
O=[Se]=O	-0.238% (inactive)	–
CCc1ccc(C(=O)NN(C(=O)c2cc(C)cc(C)c2)C(C)(C)C)cc1	-14.2% (inactive)	–
COC(=O)C(C)N(C(=O)Cc1ccccc1)c1c(C)cccc1C (configuration not stated)	-6.93% (inactive)	–
CC(C)O.CC(C)O.OCCN(CCO)CCO.OCCN(CCO)CCO.[Ti]	5.58% (inactive)	–
Cc1ccccc1C(=O)Nc1cccc(OC(C)C)c1	-20.8% (inactive)	–

Structure (SMILES)	activity change, negative = cytotoxicity	Potency
ClCc1cccc(Cl)c1	-5.46% (inactive)	–
N#CCC#N	-10.5% (inactive)	–
CCOS(C)(=O)=O	0.999% [at 81.1 µM] (inactive)	–
CCOP(=S)(Oc1ccc([N+](=O)[O-])cc1)c1ccccc1 (configuration not stated)	-2.95% (inactive)	–
CCCCC(O)(Cn1cncn1)c1ccc(Cl)cc1Cl (configuration not stated)	–	48.9 µM (active)
c1ccc(C2CC2)c(OCC2=NCCN2)c1	4.13% (inactive)	–
ClP(Cl)(Cl)(Cl)Cl	3.66% [at 81.1 µM] (inactive)	–
O=C(CBr)OCc1ccccc1	-13.5% (inactive)	–
CN1C[C@H](CNC(=O)OCc2ccccc2)C[C@@H]2c3cccc4c3c(cn4C)C[C@H]21	-29.2% (inactive)	–
C=CCN1CC[C@]23c4c5ccc(O)c4O[C@H]2C(=O)CC[C@@]3(O)[C@H]1C5	5.4% (inactive)	–
Cn1sc(Cl)cc1=O	9.07% (inactive)	–
CCCCc1c(C)nc(NCC)nc1OS(=O)(=O)N(C)C	-1.95% (inactive)	–
CCO[C@H]1O[C@@H]2OC3(C)CC[C@H]4[C@H](C)CC[C@@H]([C@H]1C)[C@@]24OO3	-5.18% (inactive)	–
NC(=O)CI	-3.23% [at 81.1 µM] (inactive)	–
C[N+](C)(C)CCCl	9.92% [at 81.1 µM] (inactive)	–
Nc1ccc([N+](=O)[O-])cc1[N+](=O)[O-]	-2.78% (inactive)	–
